Drawing on PubChem BioAssay (NCATS), this text covers Potency for 17 molecules.

Common to all, as to assay: qHTS profiling for inhibitors of Plasmodium falciparum proliferation (AID 504749); note: nearly all actives have a fitted effect of over 60% in size
What all share (settings): P. falciparum in erythrocytes, SYBR Green DNA, 72 h; series mostly up to 28.7 µM

For one experiment, the system named is CP291. Put shortly: (§1)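 SYBR Green fluorescence of parasite DNA, read after lysis and overnight dark incubation, measured growth over 72 h in erythrocyte culture at 0.3% parasitemia and 2.5% hematocrit. Data normalised to DMSO and 0.29 uM artemisinin, with plate-drift correction.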
Another experiment concerns CP297. The essentials:
as §1

In another experiment the test system is CP305. Put shortly: as §1
The next experiment concerns CP315. The essentials:
as §1

The next experiment has as its system CP325. The essentials:
as §1

For a further experiment, the system named is CP329. The essentials: as §1
A further experiment concerns CP335. Put shortly: as §1
Another experiment relates to DFO2036. The essentials: as §1
For a further experiment, the system named is DIV14. Put shortly:
as §1

The subject of the next experiment is DIV17. Put shortly:
as §1

Another experiment concerns DIV30. Put shortly: as §1
A further experiment deals with Dd2. The essentials: as §1
The next experiment has as its system ECU. Put shortly: as §1
The test system of another experiment is FAB9. The essentials: as §1
The test system of a further experiment is GB4. Put shortly: as §1
In a further experiment the test system is HB3. The essentials:
as §1

In another experiment the test system is ICS. Put shortly:
as §1

Another experiment deals with JCK. Put shortly: as §1
In a further experiment the test system is N140. Put shortly: as §1
In another experiment the test system is P93_24. The essentials: as §1

Results filed as inconclusive are left out. Activity calls are given as the source filed them. Calls come from the whole dose curve; as a rule, active = well fitted inhibition curve with a large enough effect; inconclusive = small, poorly fitted or top-dose-only effect; inactive = flat fitted curve, though single readings scatter.
Potency is the fitted concentration of half-maximal effect.

As for `Cc1ncc2n1-c1ccc(Cl)cc1C(c1ccccc1F)=NC2`, the Potency result in the experiment on CP291, in the experiment with CP297, with CP305, in the experiment with CP315, with CP325 and in the experiment with CP329 was “inactive” in each case. For the same molecule, the Potency result with CP335, with DFO2036, with DIV14, in the experiment on DIV17, with DIV30 and in the experiment on Dd2 was “inactive” throughout. Besides, the Potency result in the experiment on ECU, with FAB9, with GB4, in the experiment with HB3, in the experiment on ICS and in the experiment on JCK was “inactive” each time. Moreover, the Potency entry in the experiment on N140 and in the experiment on P93_24 was “inactive” in each case.
In the case of `NCc1cccnc1`, the Potency entry in the experiment on CP291, in the experiment with CP297, in the experiment with CP305, in the experiment with CP315, in the experiment on CP325 and with CP329 was “inactive” throughout. In addition, the Potency result in the experiment on CP335, in the experiment with DFO2036, in the experiment on DIV14, with DIV17, with DIV30 and in the experiment on Dd2 was “inactive” in each case. Further, the Potency entry with ECU, in the experiment on FAB9, in the experiment on GB4, with HB3, in the experiment with ICS and in the experiment with JCK was “inactive” in each case. Moreover, the Potency entry with N140 and with P93_24 was “inactive” each time.
On to `CCS(=O)(=O)C(C)(C)S(=O)(=O)CC`, for which the Potency entry in the experiment on CP291, with CP297, in the experiment with CP305, with CP315, in the experiment on CP325 and with CP329 was “inactive” each time. Moreover, the Potency entry with CP335, in the experiment on DFO2036, with DIV14, with DIV17, in the experiment with DIV30 and with Dd2 was “inactive” throughout. The Potency result in the experiment with ECU, in the experiment with FAB9, in the experiment on GB4, in the experiment on HB3, in the experiment on ICS and in the experiment with JCK was “inactive” in each case. The Potency result in the experiment on N140 and in the experiment on P93_24 was “inactive” each time.
On to `c1ccc2nc(N3CCNCC3)ccc2c1`, for which the Potency result with CP291, in the experiment on CP297, in the experiment on CP305, with CP315, in the experiment with CP325 and with CP329 was “inactive” in each case. The Potency entry in the experiment on CP335, in the experiment on DFO2036, with DIV14, with DIV17, in the experiment with DIV30 and with Dd2 was “inactive” throughout. Further, the Potency result in the experiment on ECU, in the experiment with FAB9, in the experiment on GB4, in the experiment on HB3, with ICS and with JCK was “inactive” each time. Moreover, the Potency entry in the experiment on N140 and in the experiment on P93_24 was “inactive” in each case.
For `COP(=S)(OC)Oc1ccc(Sc2ccc(OP(=S)(OC)OC)cc2)cc1`, the Potency entry with CP291, in the experiment with CP297, in the experiment with CP305, in the experiment on CP315, with CP325 and in the experiment on CP329 was “inactive” each time. In addition, the Potency result in the experiment with CP335, in the experiment with DFO2036, in the experiment with DIV14, in the experiment with DIV17, with DIV30 and in the experiment on Dd2 was “inactive” in each case. Moreover, the Potency result in the experiment on ECU, in the experiment on FAB9, with GB4, in the experiment with HB3, in the experiment on ICS and in the experiment on JCK was “inactive” throughout. The Potency result in the experiment with N140 and in the experiment on P93_24 was “inactive” in each case.
As to `CCOC(=O)NC(O)C(Cl)(Cl)Cl` (stereo unspecified), the Potency entry in the experiment on CP291, in the experiment with CP297, in the experiment on CP305, in the experiment with CP315, in the experiment with CP325 and with CP329 was “inactive” in each case. In addition, the Potency entry in the experiment with CP335, with DFO2036, in the experiment on DIV14, with DIV17, in the experiment on DIV30 and in the experiment with Dd2 was “inactive” each time. Further, the Potency result in the experiment on ECU, in the experiment on FAB9, in the experiment on GB4, in the experiment with HB3, with ICS and in the experiment with JCK was “inactive” each time. The Potency result with N140 and with P93_24 was “inactive” each time.
On to `O=c1n(Cl)c(=O)n(Cl)c(=O)n1Cl`, for which the Potency result in the experiment on CP291, in the experiment on CP297, in the experiment with CP305, with CP315, in the experiment with CP325 and in the experiment with CP329 was “inactive” in each case. For the same molecule, the Potency result with CP335, with DFO2036, in the experiment with DIV14, with DIV17, in the experiment on DIV30 and in the experiment with Dd2 was “inactive” each time. Moreover, the Potency result in the experiment with ECU, in the experiment with FAB9, in the experiment on GB4, with HB3, with ICS and in the experiment with JCK was “inactive” in each case. The Potency entry in the experiment with N140 and in the experiment with P93_24 was “inactive” each time.
With `CC(C)(C)OC(=O)c1ncn2c1[C@@H]1CCCN1C(=O)c1c(Br)cccc1-2`, the Potency entry in the experiment on CP291, in the experiment with CP297, in the experiment with CP305, with CP315, in the experiment with CP325 and in the experiment with CP329 was “inactive” throughout. Further, the Potency result with CP335, with DFO2036, with DIV14, in the experiment with DIV30, with Dd2 and in the experiment on ECU was “inactive” throughout. The Potency entry in the experiment with FAB9, in the experiment with GB4, with HB3, in the experiment on JCK, in the experiment on N140 and in the experiment with P93_24 was “inactive” each time.
For the molecule `CC(C)[N+](C)(CCC(C(N)=O)(c1ccccc1)c1ccccc1)C(C)C`, the Potency result with CP291, with CP297, in the experiment with CP305, in the experiment on CP315, in the experiment on CP325 and with CP329 was “inactive” each time. For the same molecule, the Potency result in the experiment with CP335, in the experiment with DFO2036, with DIV14, in the experiment on DIV17, in the experiment with DIV30 and in the experiment with Dd2 was “inactive” throughout. The Potency result with ECU, in the experiment on FAB9, in the experiment on GB4, in the experiment with HB3, with ICS and with JCK was “inactive” in each case. In addition, the Potency result in the experiment with N140 and in the experiment on P93_24 was “inactive” throughout.
Consider `c1cc2c(c(N3CCNCC3)c1)OCCO2`, for which the Potency result in the experiment with CP291, with CP305, in the experiment on CP315, with CP325, in the experiment with CP329 and in the experiment with CP335 was “inactive” throughout. Also, the Potency entry in the experiment with DFO2036, in the experiment on DIV14, with DIV30, in the experiment with Dd2, in the experiment with ECU and in the experiment on FAB9 was “inactive” in each case. For the same molecule, the Potency entry with GB4, in the experiment on HB3, with ICS, with JCK, in the experiment on N140 and with P93_24 was “inactive” each time.
As for `C#C[C@]1(O)CC[C@H]2[C@@H]3CCC4=CC(=O)CCC4=C3C=C[C@@]21CC`, the Potency entry in the experiment with CP315 and in the experiment with JCK was “inactive” each time. Besides, the Potency was 4.26 µM (active) in the experiment with DIV14; 5.36 µM (active) in the experiment on DIV17; 11.2 µM (active) in the experiment with ECU; 10 µM (active) in the experiment with HB3; 8.91 µM (active) with ICS.
For `ClC1=C(Cl)C2(Cl)C(CBr)CC1(Cl)C2(Cl)Cl` (stereo unspecified), the Potency result in the experiment with CP291, in the experiment with CP297, with CP305, in the experiment with CP315, with CP325 and in the experiment with CP329 was “inactive” in each case. Moreover, the Potency entry in the experiment with DFO2036, with DIV14, in the experiment with DIV17, in the experiment on DIV30, with Dd2 and in the experiment with ECU was “inactive” each time. Also, the Potency result in the experiment with FAB9, in the experiment with GB4, in the experiment with HB3, with JCK, in the experiment on N140 and in the experiment with P93_24 was “inactive” each time.
Take `OC(c1ccccc1)(c1ccccc1)C1CCNCC1`: the Potency entry in the experiment on CP291, in the experiment on CP297, in the experiment on CP305, in the experiment with CP315, in the experiment on CP325 and in the experiment on CP329 was “inactive” throughout. The Potency entry in the experiment on CP335, in the experiment with DFO2036, in the experiment with Dd2, in the experiment on ECU, in the experiment with FAB9 and in the experiment on GB4 was “inactive” throughout. Moreover, the Potency entry in the experiment with HB3, in the experiment with JCK, with N140 and in the experiment with P93_24 was “inactive” throughout.
Take `O=C(NC(=O)c1c(F)cccc1F)Nc1cc(Cl)c(OC(F)(F)C(F)C(F)(F)F)cc1Cl` (stereo unspecified): the Potency entry in the experiment with CP291, in the experiment with CP297, with CP305, in the experiment on CP315, in the experiment with CP325 and in the experiment with CP329 was “inactive” each time. In addition, the Potency entry in the experiment on DIV14, with DIV17, in the experiment with DIV30, with FAB9, with GB4 and in the experiment on JCK was “inactive” each time. The Potency in the experiment with P93_24 is 8.91 µM (active).
`CN1C(=O)CN=C(c2ccccc2)c2cc([N+](=O)[O-])ccc21`: the Potency entry with CP291, in the experiment with CP297, with CP305, in the experiment on CP315, in the experiment on CP329 and with DFO2036 was “inactive” in each case. In addition, the Potency result in the experiment with DIV14, in the experiment on DIV17, with DIV30, in the experiment on Dd2, in the experiment on ECU and in the experiment with FAB9 was “inactive” each time. Moreover, the Potency result in the experiment with GB4, in the experiment on ICS, in the experiment with JCK, with N140 and in the experiment on P93_24 was “inactive” each time.
As to `Oc1c(Br)cc(Br)cc1Br`, the Potency entry with CP291, with CP305, in the experiment on CP315, in the experiment on CP325, with CP329 and in the experiment on CP335 was “inactive” each time. The Potency entry in the experiment with DFO2036, in the experiment on DIV14, in the experiment with DIV17, with DIV30, in the experiment with Dd2 and in the experiment on ECU was “inactive” each time. The Potency entry in the experiment on FAB9, with GB4, in the experiment with HB3, in the experiment with ICS, in the experiment with JCK and with N140 was “inactive” in each case. In addition, in the experiment with P93_24, the Potency entry is “inactive”.
Consider `C=CCOC(Cn1ccnc1)c1ccc(Cl)cc1Cl` (stereo unspecified), for which the Potency with CP291 is 12 µM (active); in the experiment with CP297, 6.75 µM (active); in the experiment on CP315, 16.9 µM (active); in the experiment on CP325 it was 15.1 µM (active); in the experiment on DFO2036 it was 12.6 µM (active); in the experiment with DIV14, 5.36 µM (active). Further, the Potency was 8.49 µM (active) in the experiment on DIV17; 7.57 µM (active) in the experiment on DIV30; 7.08 µM (active) in the experiment on Dd2; 3.98 µM (active) in the experiment with ECU; 4.78 µM (active) with GB4; 11.2 µM (active) in the experiment on HB3. Also, the Potency was 2.51 µM (active) with ICS, 5.62 µM (active) with N140 and 3.98 µM (active) with P93_24.
